# Wnt bcat act: activators of Wnt/beta-catenin signaling; Wnt/beta-catenin reporter cell assay, activator, plate reader; 300,000 tested, 1.2% active; activation, % at 9.35 µM; in the data active = activation above about 30%, passing the limit was not always enough;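 also: 0% = neutral control wells and 100% = positive control wells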
# Statin myotox sup: suppression of simvastatin myotoxicity | C2C12 myotubes + simvastatin, ATP luminescence, 48 h; scaled: DMSO 0, geranylgeraniol control 100 | rescue of ATP level, % at 7.49 µM | 330,000 tested, 0.78% active;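 active = mean ATP rescue above about 67%, or every replicate alone reaching that limit, limit read from the data, passing the limit was not always enough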;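 also: myotubes were challenged with 10 µM simvastatin during compound exposure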
# MITF TRPM1 inh: MITF TRPM1 promoter inhibition in SK-MEL-5 cells; 330,000 tested, 0.83% active; SK-MEL-5 TRPM1 promoter luciferase, 24 h; inhibition, % at 12.5 µM;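 active = mean inhibition across replicates of 60% or more, whatever share of single replicates reaches that level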
# MITF act: activators of MITF-driven TRPM1 promoter activity in SK-MEL-5 cells; SK-MEL-5 TRPM1-promoter luciferase, 24 h; % of positive control, neutral wells = 0; activation, % at 12.5 µM; 300,000 tested, 0.75% active; AID 588334;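 active = mean activation of at least 80% with every replicate also reaching 80%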;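 also: 0% = neutral control wells and 100% = parthenolide positive control wells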
# EBV LMP1 NFkB: inhibitors of Epstein-Barr LMP1-induced NF-kappaB reporter; 350,000 tested, 0.69% active; inhibition, % at 12.5 µM; AID 504558; LMP1-induced NF-kappaB luciferase reporter cells, luminescence; in the data active = inhibition above about 41%;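 also: 0% = neutral control wells and 100% = reference inhibitor control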
# esBAF inh: SWI/SNF esBAF complex inhibition; mouse ES cells, Bmi1-luciferase knock-in reporter, 24 h; 100% = twice the neutral-well signal; reporter increase, % at 12.5 µM; 350,000 tested, 2% active; in the data active = activation above about 40%;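 also: 0% = median of the plate's neutral control wells and 100% = double that signal; a rise in the Bmi1 reporter signal indicates esBAF inhibition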
# Starred values were filed as active, the others as inactive; ? = inconclusive; nt = not tested or not shown. Only some compounds are listed: those with a hit (about 4% of all), similar ones and a draw of the others.
SMILES,Wnt bcat act,Statin myotox sup,MITF TRPM1 inh,MITF act,EBV LMP1 NFkB,esBAF inh
Cc1ccc(CCNC(=O)Cc2ccc(NC3=NC4CS(=O)(=O)CC4S3)cc2)cc1 (configuration not stated),-4,-2,-5,4,85*,-3
COc1ccc(C(=O)N/N=C(\C)c2ccccn2)cc1OC,4,-8,73*,-72,27,-54
O=C(Nc1ccc([N+](=O)[O-])cc1)Nc1nc(-c2ccc(Cl)s2)cs1,-34,nt,72*,-68,55*,nt
CC1CCN(c2ccc(-c3cccs3)nn2)CC1,-4,-47,79*,-77,57*,-81
Cc1ccc(/C=C2\SC(N)=NC2=O)s1,2,nt,-9,9,-5,nt
Cc1cc(C(=O)CN2C(=O)NC3(CCCCC3)C2=O)c(C)n1C,5,16,-23,29,-26,14
O=C(N/N=C/C=C/c1ccccc1[N+](=O)[O-])c1cccs1,nt,-3,-6,7,-8,38
CCOc1ccc(NC(=O)NCC2CCN(c3ccc(OC)cc3)C2)cc1 (configuration not stated),nt,nt,6,-8,-5,nt
O=C(Nc1nnc([C@@H]2C[C@H](O)[C@@H](CO)O2)s1)Nc1ccccc1F,39*,0,nt,nt,nt,6
CCOC(=O)c1c(SCCN2CCCCC2)n(-c2ccccc2)c(=S)n(-c2ccccc2)c1=O,-4,nt,99*,-99,-3,nt
O=S1(=O)N=C(N2CCN(c3ccc(F)cc3)CC2)c2ccccc21,nt,-7,-26,29,-13,46*
O=C(Nc1ccc2oc(-c3ccccc3)nc2c1)C1CCCO1 (configuration not stated),24,nt,-83,88*,-39,nt
Cc1ccc(N=C2N=C(N)c3ccccc32)cc1C,nt,-3,4,-3,-41,55*
COc1ccccc1Cc1c(-c2ccc(OC)c(OC)c2)nc2c3ccccc3ccn12,-1,-1,nt,nt,nt,12
COc1ccc(CCNC(=O)CCC(=O)n2ncc3ccc(Cl)cc32)cc1OC,-2,1,nt,nt,-13,7
CCc1ccc(N/C(N)=N/c2nc(CSc3ccccn3)cc(=O)[nH]2)cc1,-1,nt,23,-22,10,nt
CC(C)CC(=O)Nc1cccc(-c2csc(-c3ccccc3)n2)c1,nt,nt,-12,13,67*,nt
O=C1CC2c3ccccc3CCN2C(=O)CN1Cc1ccccc1 (configuration not stated),-2,4,nt,nt,nt,3
COc1ccc(C(=O)O/N=C(\N)c2ccc(OC)c(OC)c2)cc1,26,-11,-93,102*,-28,26
CCCCN(C)Cc1c(C)[nH]c2ccccc2c1=O,-1,nt,-3,3,-5,nt
S=C(Nc1ccc2nc(-c3ccccn3)c(-c3ccccn3)nc2c1)N1CCCCC1,nt,-13,0,2,-2,4
O=C(Nc1ccncc1)Nc1cccc(C(F)(F)F)c1,0,-13,-15,12,10,-13
O=C(CCNc1ccccc1)c1ccc2c(c1)OCO2,48*,0,-110,nt,-23,92*
CCOc1ccc(C(=O)Nc2cc(C)on2)cc1,0,nt,-25,26,5,-15
O=C(NCc1ccco1)c1sc2cc(F)ccc2c1Cl,17,4,-67,72,-19,53*
SMILES,Wnt bcat act,Statin myotox sup,MITF TRPM1 inh,MITF act,EBV LMP1 NFkB,esBAF inh
CCOc1cc(/C=N/Nc2cccc(C(=O)O)c2)ccc1OC(=O)c1ccccc1,-13,0,91*,-91,59*,-69
C[C@H]1CN([C@@H](C)CO)C(=O)c2cc(C#CCN(C)C)cnc2O[C@H]1CN(C)S(=O)(=O)c1cn(C)cn1,nt,15,nt,nt,nt,-6
CC(C)N1C/C(=C/c2ccsc2)C(=O)/C(=C/c2ccsc2)C1,nt,3,101*,-100,-88,-1
COc1ccc(C(=O)CSC#N)cc1OC,4,nt,15,-14,9,nt
COC(=O)c1sccc1N/N=C/c1ccc(OC)c(OC)c1OC,13,2,-65,70,-9,52*
CCn1ncc(N2CCOCC2)c(Cl)c1=O,5,2,nt,nt,1,9
Cc1ccc(NCc2nc3ccccc3n2C)cc1C,13,13,-41,nt,-31,51*
Cc1cc2c(cc1C)C(=O)C(Br)=C(N)C2=O,-4,-4,62*,-61,-13,22
O=C1C2C3C=CC(CC3)C2C(=O)N1/N=C/c1c[nH]c2ccccc12 (configuration not stated),1,4,-50,50,-7,61*
Cc1cnc(C(=O)Nc2ccc(F)c(F)c2)cn1,nt,0,-89,79,-2,62*
C[C@@H]1CN([C@H](C)CO)C(=O)c2cc(C#CCc3ccccc3)cnc2O[C@@H]1CN(C)CC1CC1,nt,-1,nt,nt,nt,nt
CCn1ccnc1CN(C)C(=O)c1cc(COc2ccccc2SC)on1,23,0,-82,?,26,59*
Cc1cc(C=C2C(=O)c3ccccc3C2=O)c(C)n1-c1cccc(C(=O)O)c1,?,nt,-4,6,0,nt
N#Cc1cccc(-c2ccc([C@@H]3[C@@H](CO)N4CCCCN(Cc5ccccc5F)C[C@H]34)cc2)c1,nt,0,nt,nt,nt,1
C[C@@H]1CN([C@H](C)CO)C(=O)c2cc(NC(=O)Nc3ccc(C(F)(F)F)cc3)ccc2O[C@@H]1CN(C)C(=O)Nc1ccc2c(c1)OCO2,nt,-32,nt,nt,nt,0
Cc1ccccc1COC[C@H](CC(C)C)N1CCN(C(=O)c2cccc(C(F)(F)F)c2)CCC1=O,-2,3,2,-3,8,4
O=c1oc2ccccc2cc1-c1nc(-c2cccs2)cs1,nt,-19,-4,3,-25,21
COc1ccc2cc(C(=O)N3CCN(c4cccc(C)c4C)CC3)[nH]c2c1,2,16,-27,5,nt,-6
O=C(Cn1c(=O)oc2ccccc21)NC(=O)NCc1ccco1,nt,22,-11,nt,3,5
COc1ccc(OCCNS(=O)(=O)c2ccc3oc4ccccc4c3c2)cc1,4,101*,12,-9,-1,3
COC(=O)c1ccc(CN2C(=O)NC3(CCCCC3)C2=O)cc1,17,8,-43,50,-30,72*
Cc1cccc(/C(N)=N/OC(=O)c2cccnc2)c1,33*,nt,-48,49,-10,nt
COc1ccc(Cn2c(O)c(C=Nc3ccc(OC)cc3)c3ccccc3c2=O)cc1,nt,nt,14,-13,7,nt
CCN(CC)CC(C)(C)C(=O)/C=C/c1ccc(/C=C/C(=O)C(C)(C)CN(CC)CC)cc1,-6,nt,93*,-93,91*,nt
CCOc1ccc(N=C2Sc3nc4ccc(C)cc4cc3CN2CCOC)cc1,-3,-4,-4,6,4,54*
CC(C)(C)c1ccc(C(=O)NNc2cc(N3CCOCC3)nc(N3CCOCC3)n2)cc1,-1,nt,0,5,0,nt
O=C(c1cnn2c(C(F)(F)F)cc(-c3ccc(Br)cc3)nc12)N1CCOCC1,nt,nt,-10,11,-11,nt

# Bioassay records: PubChem, Broad Institute
